Screening results from PubChem BioAssay.
Gal4-VP16 FLuc: VP16 counterscreen qHTS for inhibitors of ROR gamma transcriptional activity. Drosophila S2 Gal4-VP16 UAS-luciferase, luminescence, 20 h. Potency, µM (doses to about 53.6 µM), without a hit: at the highest dose activity, negative = inhibition, actives largely listed as inhibitors. 3.5% of 310,000 active. AID 2546, 2010;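 note: Gal4-VP16 expression switched on by copper sulfate through the metallothionein promoter; nearly all actives have a fitted effect of over 50% in size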
ELG1 DNA repair: qHTS screen for small molecules that inhibit ELG1-dependent DNA repair in human embryonic kidney (HEK293T) cells expressing luciferase-tagged ELG1 | HEK293T ELG1-luciferase reporter, luminescence, 16 h; DNA damage induced by 5-fluorouridine | Potency, µM (titrated, usually from 46.1 µM), without a hit: at the highest dose activity change, negative = inhibition, usual class: inhibitors | 2.3% of 330,000 active | AID 504467, 2011; note: nearly all actives have a fitted effect of over 55% in size
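Cells (2,000 per well) received 5-fluorouridine plus test compound or DMSO and were incubated 16 hr at 37 °C, 5% CO2. Luciferase activity was read by luminescence 30 min after ONE-Glo addition; signal suppression marked inhibition of damage-induced ELG1 function.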
DT40 TDP1 CPT: qHTS for Inhibitors of human tyrosyl-DNA phosphodiesterase 1 (TDP1): qHTS in cells in presence of CPT | Potency, µM (titrated, usually from 46.2 µM), for the others: at the highest dose activity change, negative = growth inhibition, usual class: inhibitors | chicken DT40 Tdp1-/-;hTDP1 cells + 20 nM CPT, ATP luminescence, 48 h | 12% of 420,000 active; note: nearly all actives have a fitted effect of over 55% in size
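Cell growth measured by CellTiter-Glo luminescence after a minimum 48 h, 37 C compound exposure with 20 nM CPT in Tdp1-knockout DT40 cells stably expressing hTDP1, seeded 400/well; qHTS titration format.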
RORgamma inh: qHTS for inhibitors of ROR gamma transcriptional activity; Nuclear receptor ROR-gamma (Mus musculus), P51450; Drosophila S2 Gal4-RORgamma UAS-luciferase reporter, 20 h; Potency, µM (highest dose often 53.6 µM), without a hit: top-dose activity change, negative = inhibition, usual class: inhibitors; 5.4% of 310,000 active; AID 2551, 2010; note: nearly all actives have a fitted effect of over 60% in size
Target sequence (P51450 whole entry, looked up, the tested form may be a part): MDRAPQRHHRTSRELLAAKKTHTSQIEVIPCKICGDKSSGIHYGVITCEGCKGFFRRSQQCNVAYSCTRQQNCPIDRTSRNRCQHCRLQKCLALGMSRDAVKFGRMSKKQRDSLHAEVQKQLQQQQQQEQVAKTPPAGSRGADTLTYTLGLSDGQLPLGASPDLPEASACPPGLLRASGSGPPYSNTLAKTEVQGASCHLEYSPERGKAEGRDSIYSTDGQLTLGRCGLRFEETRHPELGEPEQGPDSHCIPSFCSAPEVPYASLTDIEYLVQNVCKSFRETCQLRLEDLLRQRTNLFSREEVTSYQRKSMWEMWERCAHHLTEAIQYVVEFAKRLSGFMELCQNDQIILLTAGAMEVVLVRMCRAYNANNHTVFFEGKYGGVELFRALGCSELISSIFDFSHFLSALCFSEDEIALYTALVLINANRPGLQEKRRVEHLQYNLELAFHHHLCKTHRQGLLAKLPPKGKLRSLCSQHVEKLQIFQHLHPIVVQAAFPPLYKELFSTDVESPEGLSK
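Luciferase reporter read in Schneider cells carrying Gal4-RORγ (mouse) and UAS-Photinus luciferase; cells given compound 1 h before 700 uM copper sulfate induction, then incubated 20 h at ambient temperature.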
ALOX12 inh: Primary qHTS assay for inhibitors of human arachidonate 12S-lipoxygenase (ALOX12): Round 2; purified 12hLO, xylenol orange hydroperoxide absorbance; Potency, µM (series often up to 108 µM), inactives show top-dose activity change, negative = inhibition, usual class: inhibitors; 1.1% of 580,000 active
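Purified human 12hLO (150 nM final) in 25 mM Hepes, 0.01% Triton X-100, pH 7.0 was preincubated 15 min at room temperature with compound. Then 40 uM arachidonic acid was added, 30 min. Hydroperoxide was read by Fe-XO absorbance ratio 573/405 nm.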
TDP1 cell noCPT: qHTS for Inhibitors of human tyrosyl-DNA phosphodiesterase 1 (TDP1): qHTS in cells in absence of CPT; Potency, µM (titrated, usually from 46.2 µM), for inactives: top-dose activity change, negative = growth inhibition, usual class: inhibitors; AID 686978, 2013; 15% of 420,000 active; DT40 Tdp1-/- hTDP1 cells, no CPT, ATP luminescence, 48 h; note: nearly all actives have a fitted effect of over 55% in size
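Chicken DT40 Tdp1-/- cells complemented with human TDP1, screened without camptothecin (DMSO vehicle only), 400 cells/well. Compounds pin-transferred, cells incubated at 37 °C for at least 48 hr. Growth read as ATP-dependent luminescence (CellTiter-Glo, 30 min at RT).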
* hit, by the source's call; ? = inconclusive; · = no result shown; [ ] = dose if it differs, or a comment. Compounds with a hit are over-represented: about 15% of the library has one in this group of screens. Calls come from the whole dose curve; as a rule, active = well fitted curve in the direction sought with a large enough effect; inconclusive = small, poorly fitted or top-dose-only effect, or another doubt; inactive = no such curve, though single readings can be large; an effect the other way counts as inactive or inconclusive. % is set by controls: 0 for no effect and ±100 for the full control effect; potency is the fitted concentration of half-maximal effect.

SMILES	Gal4-VP16 FLuc	ELG1 DNA repair	DT40 TDP1 CPT	RORgamma inh	ALOX12 inh	TDP1 cell noCPT
OC(CN1CCCCC1)Cn1c(C(F)(F)F)nc2ccccc21 (stereo not drawn)	5.6%	1.5%	-0.8%	42.0%	50.5%	11.6%
CC(=O)Nc1nc2c(F)cccc2s1	·	·	35.6%	·	8.8%	-5.7%
COc1ccc(-c2nc(C(=O)Nc3cccc(C(C)=O)c3)nn2-c2ccccc2Cl)cc1	·	·	18.4µM*	·	-13.7%	16.4µM*
CCc1ccc(NC(=O)c2ncoc2-c2cccc(OC)c2)cc1	·	·	·	·	-26.8%	·
COc1cc2c(NC3CCN(C)CC3)nc(N3CCN(C)CC3)nc2cc1OCCOCCN(C)C	·	·	-14.9%	·	·	-9.2%
CCOc1ncccc1C(=O)OCC(=O)Nc1nnc(-c2ccccc2)o1	·	16.2%	?	·	-1.0%	23.1µM*
Cc1ccc(Nc2nnc(SCC(=O)Nc3ncc(S(=O)(=O)c4ccc([N+](=O)[O-])cc4)s3)s2)cc1	-70.5%	?	?	27.3%[10 µM]	-19.5%	?
COc1ccccc1N1CCN(C(=O)C2N(C(C)C)C(=O)C23CCCC3)CC1 (stereo not drawn)	·	·	·	·	14.4%	·
CCCCCCn1c(=O)n2n(c1=O)C[C@]1(OC(=O)Nc3cccs3)CN(S(=O)(=O)c3ccc(C)cc3)C[C@]1(O)C2	·	·	20.6µM*	·	35.5µM*	13µM*
Cc1cc(C(=O)COC(=O)c2nccnc2N)c(C)n1C	?	?	0.3%	10µM*	-10.9%	-2.4%
COc1cccc(/C=N/n2c(-c3ccco3)nc3ccccc3c2=O)c1OC	-11.7%	5.17µM*	?	-1.0%	-15.4%	?
COCCN(CCOC)C(=O)c1cc(-c2ccc(C)cc2)nc2ccccc12	·	·	·	·	8.7%	·
CCn1cc(C(=O)Nc2ncccc2O)c(=O)c2cc(F)c(N3CCN(C(=O)c4ccco4)CC3)cc21	-12.2%	?	13µM*	-15.3%	11.0%	8.2µM*
COC(=O)c1ccccc1NC(=O)c1cnn2c(C(F)F)cc(C3CC3)nc12	3.6%	?	?	-1.2%	0.0%	14.6µM*
O=C(Oc1ccc2ccccc2c1Br)N1CCCCCC1	-25.2%	?	?	-24.4%	2.4%	20.6µM*
N#CC(C(=O)c1ccc(SC(F)F)cc1)c1ccccn1 (stereo not drawn)	·	·	·	·	-6.3%	·
COC[C@@H]1CN(C(=O)c2ccc(OC)nc2)C[C@H]1c1ccncc1	·	·	·	·	18.9%	·
CC(Oc1ccc(Cl)cc1Cl)C(=O)Nc1ccc(N2CCN(C)CC2)cc1 (stereo not drawn)	-8.3%	-23.0%	?	7.7%	?	18.4µM*
CC(=O)NCCn1c(SCC#N)nc2ccccc2c1=O	3.7%	-0.7%	1.7%	0.224µM*	0.0%	-18.0%
